Screening data: PubChem BioAssay, National Center for Advancing Translational Sciences (NCATS)
The list is not random: actives were taken first. Their share in the collection is about 3.1%.
VDR inh = inhibitors of human vitamin D receptor. AID 504847. P11473. VDR-SRC2-3 peptide fluorescence polarization, 2 h. Potency, µM, actives largely listed as inhibitors. actives 0.93% (n = 400,000)
Target sequence (P11473 whole entry, looked up): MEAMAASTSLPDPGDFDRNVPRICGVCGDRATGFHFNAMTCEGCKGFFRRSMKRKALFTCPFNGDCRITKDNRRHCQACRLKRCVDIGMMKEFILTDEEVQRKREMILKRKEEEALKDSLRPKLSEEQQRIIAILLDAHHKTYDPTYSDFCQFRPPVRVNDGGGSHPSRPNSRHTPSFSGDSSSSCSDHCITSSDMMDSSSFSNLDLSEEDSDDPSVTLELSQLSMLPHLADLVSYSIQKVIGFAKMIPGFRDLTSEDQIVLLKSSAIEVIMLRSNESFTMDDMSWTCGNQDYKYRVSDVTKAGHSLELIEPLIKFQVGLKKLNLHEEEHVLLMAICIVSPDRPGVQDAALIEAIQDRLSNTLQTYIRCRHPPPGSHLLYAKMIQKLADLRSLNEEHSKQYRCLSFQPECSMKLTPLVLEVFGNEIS
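Two reagent solutions held at 4 deg C in the dark were dispensed, compounds pinned at 23 nl, and the mixture incubated 2 h at room temperature. Read-out: fluorescence polarization of VDR–SRC2-3 peptide binding.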
TSHR antagonist = antagonists of human thyroid stimulating hormone receptor; TSHR-expressing cells, TSH-stimulated cAMP HTRF, 2 h; active compounds read low; activity change, negative = inhibition, % at 11.5 µM; actives 0.2% (n = 330,000); AID 504810;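 active = activity change below a set negative limit, meaning inhibition stronger than a set level, cut at about -70% in these data; inconclusive = activity change between two set negative limits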
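Read-out is FRET at 665 nm (cryptate excitation 337 nm) from a cryptate-tagged anti-cAMP antibody, competed by cell cAMP against cAMP-d2. Compounds are tested on freshly harvested TSHR cells challenged with 4nM TSH (EC80) for 2 hours at 37 deg C.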
Vif-APOBEC3F blk = inhibitors of Vif-A3F interaction. HeLa A3F-eYFP + Vif (tagged APOBEC3F with the HIV-1 protein that degrades it), YFP fluorescence increase. Potency, µM (titrated, usually from 46.1 µM). AID 602313. actives 0.2% (n = 390,000); note: nearly all actives have a fitted effect of over 65% in size
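HeLa cells stably expressing Vif plus C-terminally eYFP-tagged A3F were seeded, incubated overnight at 37 deg C, dosed with compound, incubated overnight again at 37 deg C. Yellow fluorescence (Ex 488/Em 500-530) reported blocked Vif-mediated A3F-eYFP degradation.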
PLK1 PBD inh = inhibitors of human PLK1 polo-box domain binding | P53350 | Plk1 PBD binding of FITC phosphopeptide, fluorescence polarization | Potency, µM, hits mostly inhibitors | actives 2.8% (n = 360,000); note: series mostly up to about 57 µM; nearly all actives have a fitted effect of over 65% in size
Vif-APOBEC3G blk = Vif-A3G binding inhibition. Q9HC16. HeLa A3G-eYFP + Vif (tagged APOBEC3G with the HIV-1 protein that degrades it), YFP fluorescence, overnight. Potency, µM (highest dose often 46.1 µM), hits mostly inhibitors. actives 0.076% (n = 410,000). AID 602310; note: nearly all actives have a fitted effect of over 60% in size
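Read-out is eYFP fluorescence (Ex 488/Em 500-530) from Vif-expressing HeLa A3G-eYFP cells; more signal means A3G escaped Vif-mediated degradation. Cells plated overnight, compound pinned in, incubated overnight at 37 deg C.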
Of the large screens only hits and unclear results are named; the others gave an inactive call. Unless noted, calls come from the whole dose curve; as a rule, active = well fitted curve in the direction sought with a large enough effect; inconclusive = small, poorly fitted or top-dose-only effect, or another doubt; inactive = no such curve, though single readings can be large; an effect the other way counts as inactive or inconclusive.

O=C1NC(=O)N(CCC2=CCCCC2)C(=O)/C1=C/c1cccs1	VDR inh inconclusive, PLK1 PBD inh 0.75µM
O=c1[nH]c(CN2CC=C(c3ccccc3)CC2)nc2scc(-c3ccccc3)c12	Vif-APOBEC3F blk 10µM, Vif-APOBEC3G blk inconclusive
O=C(Nc1ccc(Oc2ccc(Cl)cc2)c(Cl)c1)c1cc(I)cc(I)c1O	VDR inh inconclusive, TSHR antagonist -94, PLK1 PBD inh inconclusive
CC(=O)OC1CC2C(C)(C)C(=O)C=C[C@]2(C)C2CC[C@]3(C)C(=CC(=O)OC3c3ccoc3)[C@]12C (some centres not stated)	VDR inh 20µM (no result: TSHR antagonist, Vif-APOBEC3F blk, PLK1 PBD inh, Vif-APOBEC3G blk)
COC1=C(C)C(=O)c2c(c(COC(N)=O)c3n2C[C@@H]2[C@@H]3N2C)C1=O (some centres not stated)	none (no result: VDR inh, TSHR antagonist, Vif-APOBEC3F blk, PLK1 PBD inh)
COC(=O)c1cc(Oc2ccc(Cl)cc2Cl)ccc1[N+](=O)[O-]	none (no result: TSHR antagonist, Vif-APOBEC3F blk, PLK1 PBD inh, Vif-APOBEC3G blk)
O=C(Nc1cc[c]([Sb](=[O])([OH])[OH])cc1)c1ccccc1	none (no result: VDR inh, TSHR antagonist, Vif-APOBEC3F blk, PLK1 PBD inh)
Clc1ccc(C(Cl)(Cl)Cl)c(Cl)c1	PLK1 PBD inh 11µM
COc1ccc(C[C@@H]2NC[C@H](O)[C@@H]2OC(C)=O)cc1	none (no result: TSHR antagonist, Vif-APOBEC3F blk, PLK1 PBD inh, Vif-APOBEC3G blk)
Cc1c(C=O)c2ccccc2n1Cc1cccc(F)c1	VDR inh 20µM, PLK1 PBD inh inconclusive
O=c1[nH]c(CN2CC=C(c3ccccc3)CC2)nc2cc(C(F)(F)F)ccc12	none
CCCCCCCCCCCCCC(=O)O[C@@H]1[C@@H](C)[C@@]2(O)[C@@H](C=C(CO)C[C@@]3(O)C(=O)C(C)=C[C@@H]23)C2C(C)(C)[C@@]21OC(C)=O (some centres not stated)	none (no result: Vif-APOBEC3F blk, PLK1 PBD inh, Vif-APOBEC3G blk)
O=[N+]([O-])c1ccc(NCc2ccccc2)c2nonc12	PLK1 PBD inh 0.84µM
COC(=O)C12CC3=C[C@H](CC3=O)Cc3ccccc3[C@@H]1CNC2=O (some centres not stated)	none (no result: TSHR antagonist, Vif-APOBEC3F blk, PLK1 PBD inh, Vif-APOBEC3G blk)
Clc1ccc(Cl)cc1	none (no result: TSHR antagonist, Vif-APOBEC3F blk, PLK1 PBD inh, Vif-APOBEC3G blk)
CCN(CC)c1ccc(/C=C2/C(=O)NC(=O)N(CC3CCCO3)C2=O)cc1 (configuration not stated)	PLK1 PBD inh inconclusive
CS/C(N)=C(C#N)/C(C#N)=C(\N)SC	VDR inh 45µM (no result: TSHR antagonist, Vif-APOBEC3F blk, PLK1 PBD inh, Vif-APOBEC3G blk)
COc1ccc(/C=C2\C(=O)NC(=O)N(CCC3=CCCCC3)C2=O)c(OC)c1	VDR inh inconclusive, PLK1 PBD inh 1.7µM
NCC(=O)c1cccc([N+](=O)[O-])c1	none (no result: VDR inh, TSHR antagonist, Vif-APOBEC3F blk, PLK1 PBD inh)
O=CN1CCCCC1C1CC[C@H]2CCCCN2C1 (some centres not stated)	none (no result: TSHR antagonist, Vif-APOBEC3F blk, PLK1 PBD inh, Vif-APOBEC3G blk)
Cc1c(F)c(F)c(COC(=O)C2C(/C=C(\Cl)C(F)(F)F)C2(C)C)c(F)c1F (configuration not stated)	none (no result: TSHR antagonist, Vif-APOBEC3F blk, PLK1 PBD inh, Vif-APOBEC3G blk)
O=C(O)CCC(CP(=O)(O)O)C(=O)O (configuration not stated)	none (no result: TSHR antagonist, Vif-APOBEC3F blk, PLK1 PBD inh, Vif-APOBEC3G blk)
[O]=[Sb]([OH])([OH])[c]1ccccc1	VDR inh 79µM (no result: TSHR antagonist, Vif-APOBEC3F blk, PLK1 PBD inh)
Cc1ccc(-c2cc(-c3ccccc3)cc(-c3ccccc3)[n+]2-c2ccccc2)cc1	TSHR antagonist -94, Vif-APOBEC3G blk inconclusive
COc1ccc(N2CCN(C(=O)c3cc(=O)[nH]c4ccccc34)CC2)cc1	PLK1 PBD inh 27µM
CCN1C(=O)NC(=O)/C(=C\c2ccc(N3CCOCC3)cc2OC)C1=O	none (no result: VDR inh, Vif-APOBEC3F blk, PLK1 PBD inh, Vif-APOBEC3G blk)
O=C1NC(=O)N(CC2CCCO2)C(=O)/C1=C/c1cccs1 (configuration not stated)	PLK1 PBD inh inconclusive
O=c1[nH]c(=O)n(CCC2=CCCCC2)c(O)c1/C=N/Nc1cccc2ccccc12	VDR inh inconclusive, PLK1 PBD inh 34µM
CC(C)(C)CC(C)(C)c1ccc(O)cc1	none (no result: TSHR antagonist, Vif-APOBEC3F blk, PLK1 PBD inh, Vif-APOBEC3G blk)
CCN(CC)c1ccc(N=Cc2c(O)n(CCC3=CCCCC3)c(=O)[nH]c2=O)cc1	Vif-APOBEC3F blk 22µM
CCS(=O)(=O)N1N=C(c2cccc(NS(C)(=O)=O)c2)CC1c1ccccc1 (configuration not stated)	Vif-APOBEC3F blk 10µM, Vif-APOBEC3G blk 10µM
O=C1NC(=O)N(CCC2=CCCCC2)C(=O)/C1=C/c1ccc(O)cc1	VDR inh inconclusive, PLK1 PBD inh 2.7µM
CCOC(=S)SSC(=S)OCC	VDR inh 50µM (no result: TSHR antagonist, Vif-APOBEC3F blk, PLK1 PBD inh, Vif-APOBEC3G blk)
Cc1c(C=O)c2ccccc2n1Cc1ccccc1	none
O=c1[nH]c(=O)n(CCC2=CCCCC2)c(O)c1/C=N/Nc1ccccc1	VDR inh inconclusive
CC(=O)OC1CC(OC(C)=O)[C@]2(C)C(CC(OC(C)=O)[C@]3(C)C2CC[C@@]2(C)C(c4ccoc4)C[C@H]4O[C@]432)C1(C)C (some centres not stated)	none (no result: TSHR antagonist, Vif-APOBEC3F blk, PLK1 PBD inh, Vif-APOBEC3G blk)
